IL1B secr inh = qHTS for Inhibitors of Inflammasome Signaling: IL-1-beta AlphaLISA Primary Screen; THP-1 LPS/ATP IL-1B secretion, AlphaLISA, 16 h; hits give low values; activity change, % at 57.5 µM; hit rate 4.7% among 360,000; AID 743279, 2014; in the data active means activity change below about -50%; inconclusive means mostly about -30% to -49%
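THP-1 cells pretreated 1 hr with compounds (up to 57.5 uM final), then stimulated with LPS (250 ng/mL final) plus ATP (1.25 mM final); secreted IL-1B measured by AlphaLISA after 16 hr, decreased signal indicating inhibition.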
D3 antag = qHTS of D3 Dopamine Receptor Antagonist: qHTS; D(3) dopamine receptor (Homo sapiens), P35462; D3R cells, DiscoveRx beta-arrestin luminescence, antagonist mode; hits give low values; max response, negative = inhibition, %; hit rate 2.5% among 360,000; in the data active means max response below about -50%; inconclusive means no clear call, values can overlap the other calls
Target sequence (P35462 whole entry, looked up): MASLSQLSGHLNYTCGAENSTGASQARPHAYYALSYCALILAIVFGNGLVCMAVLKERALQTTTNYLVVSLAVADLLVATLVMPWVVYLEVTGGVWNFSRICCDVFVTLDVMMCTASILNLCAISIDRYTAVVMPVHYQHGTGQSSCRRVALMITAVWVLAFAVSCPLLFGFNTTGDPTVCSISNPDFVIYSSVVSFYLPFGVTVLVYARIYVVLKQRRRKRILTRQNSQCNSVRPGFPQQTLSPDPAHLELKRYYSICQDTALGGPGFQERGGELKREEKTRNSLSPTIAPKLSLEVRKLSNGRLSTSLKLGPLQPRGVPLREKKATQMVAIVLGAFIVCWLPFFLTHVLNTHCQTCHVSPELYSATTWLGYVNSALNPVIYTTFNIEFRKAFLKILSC
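Cells expressing the human receptor were seeded at 1500 cells/well, incubated overnight at 37 degrees C in 5% CO2, then exposed to library compounds with dopamine controls for 90 minutes at 37 degrees C before luminescent detection.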
DRD3 agonist = qHTS of D3 Dopamine Receptor Agonist: qHTS | D(3) dopamine receptor (Homo sapiens), P35462 | D3R DiscoveRx beta-arrestin cells, luminescence, 90 min | max activation, % | hit rate 0.58% among 410,000 | AID 652048, 2013; in the data active means max activation above about 30%
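Cells at 1500/well, incubated overnight, then treated with pinned compounds (dopamine as control) for 90 min at 37 degrees C. DiscoveRx reagent added for 30 - 60 minutes at room temperature; luminescence read.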
ATXN2 expr inh = Primary qHTS for Inhibitors of ATXN expression | Potency, µM (doses to about 57 µM), actives largely listed as inhibitors | HEK-293 ATXN2-luciferase reporter, luminescence, 24 h | hit rate 0.72% among 360,000; further: nearly all actives have a fitted effect of over 55% in size
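ATXN2-luciferase reporter cells (luciferase flanked by upstream and downstream ATXN2 gene portions) were treated 24 h at 37 °C with compounds at up to 57 uM. SteadyGlo luminescence gave expression; GF-AFC fluorescence gave viability.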
ATXN viability = Viability Counterscreen for Primary qHTS for Inhibitors of ATXN expression; S2 cells (HEK-293 line with an ATXN2-luciferase reporter) viability, CellTiter-Fluor protease fluorescence, 24 h; Potency, µM (doses to about 56.7 µM), usual class: cytotoxic; hit rate 0.49% among 400,000; AID 651635, 2014; further: nearly all actives have a fitted effect of over 40% in size
Integrin act MD = qHTS for Activators of Integrin-Mediated Alleviation for Muscular Dystrophy | alpha7betagal myoblasts, beta-gal FDG fluorescence, 48 h | Potency, µM (top dose mostly 38.3 µM), usual class: activators | hit rate 0.064% among 350,000 | AID 624291, 2012; further: nearly all actives have a fitted effect of over 60% in size
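Alpha7betagal+/- myoblasts (passage 13) were plated 16-24 hr, then exposed to compounds (1:260 dilution of DMSO stock) for 48 hours at 37C. After MPER lysis, β-galactosidase reporter activity was read as FDG fluorescence (ex 480/em 540) after 30 minutes.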
Large screens that a line does not name were inactive. Hits are enriched below; roughly 7% of the tested compounds scored in any of these assays. Unless noted, the call rests on the fitted dose curve; in most records, active means well fitted curve in the direction sought with a large enough effect; inconclusive means small, poorly fitted or top-dose-only effect, or another doubt; inactive means no such curve, though single readings can be large; an effect the other way counts as inactive or inconclusive.

CC(C)(C)c1ccc(CN2N=Nc3ccccc3S2(=O)=O)cc1	D3 antag -93, ATXN2 expr inh inconclusive (no result: ATXN viability)
Cc1c(C(=O)Nc2ccncc2)sc2nc(-c3ccccc3)cn12	none
CN(CCC#N)C(=O)COC(=O)[C@H](Cc1ccccc1)N1C(=O)c2ccccc2C1=O	none
CCCOc1ccc(F)cc1-c1cc(C(=O)NC2CCCCC2)[nH]n1	D3 antag -101.7 (no result: Integrin act MD)
N/C(CS(=O)(=O)c1ccc(F)cc1)=N\O	none
Cc1ccc(NS(=O)(=O)c2ccc(C(=O)N3CCOCC3)cc2)cc1	none
O=C(Cc1cscn1)N1CCOc2ccc(CN3CCN(c4ccccn4)CC3)cc2C1	none (no result: IL1B secr inh, D3 antag, DRD3 agonist, ATXN2 expr inh, Integrin act MD)
COc1ccc(/C=N/NC(=O)c2cc3c(ccc4ccccc43)o2)cc1OC	ATXN2 expr inh inconclusive
CCCN(CC(=O)Nc1ccccc1C)C(=O)c1ccc(N2CCCCCC2)c([N+](=O)[O-])c1	ATXN viability inconclusive
COc1ccc(S(=O)(=O)CCc2nc3ccccc3s2)cc1	none
COc1cccc(NC(=O)CSc2nc3ccccc3cc2Cc2ccccc2)c1	D3 antag -52
O=C(NCc1ccc2c(c1)OCO2)c1ccc2c(c1)N(Cc1cccc(Cl)c1)C(=O)c1ccccc1S2	none (no result: IL1B secr inh, D3 antag, ATXN2 expr inh, ATXN viability, Integrin act MD)
Cc1ccc(C)c(Nc2cc(C)nc3ccccc23)c1	IL1B secr inh -70, ATXN viability inconclusive (no result: ATXN2 expr inh)
O=C(N/N=C/c1cccc([N+](=O)[O-])c1O)c1cccs1	ATXN2 expr inh inconclusive, ATXN viability inconclusive
COc1ccc(S(=O)(=O)NCC2CCCN(C(=O)c3ccccc3)C2)cc1 (centres undefined)	ATXN viability inconclusive
CC(=O)NC(c1cccc(F)c1)c1nc(-c2cnn(C)c2)cs1 (centres undefined)	D3 antag -53 (no result: Integrin act MD)
O=C(COC(=O)CNC(=O)c1ccccc1Cl)Nc1cc(C(F)(F)F)ccc1Cl	none (no result: IL1B secr inh, D3 antag, DRD3 agonist, Integrin act MD)
OC1CCCN(Cc2cn(Cc3ccccc3)nc2-c2cc3ccccc3o2)C1 (centres undefined)	IL1B secr inh inconclusive, ATXN viability inconclusive
O=C(NCc1cccc2[nH]ccc12)C1CCC(=O)N(CCc2ccc(Cl)cc2)C1 (centres undefined)	none
CCn1ncc(Br)c1C(=O)Nc1ccc(F)cc1F	none
COc1ccc2c(c1)c(=O)oc1c(C)c(OC(C)C(=O)N[C@@H](Cc3c[nH]c4ccc(O)cc34)C(=O)O)ccc12 (some centres undefined)	none
c1ccc(CCCN2CCN(c3ccccn3)CC2)cc1	D3 antag -62
CC/C(CC(=O)C(F)(F)F)=N\NC(=O)/C(C#N)=C/N(C)C	none
CN(C)CCN(Cc1ccco1)S(=O)(=O)c1csc(C(N)=O)c1	none
CCc1cc(=O)oc2c3c(cc(OCC(=O)Nc4cccnc4)c12)OC(C)(C)CC3	IL1B secr inh inconclusive, ATXN2 expr inh inconclusive, ATXN viability inconclusive
CN(C)S(=O)(=O)N(CC(=O)N1CCOCC1)c1ccccc1	D3 antag -52
COc1ccc([N+](=O)[O-])cc1NC(=O)c1cn(-c2ccc(Cl)cc2)c(=O)c2ccccc12	D3 antag -53
COc1cccc(NC(=O)Nc2ccc(Br)cn2)c1	DRD3 agonist 49
COC(=O)c1nc(NC(=O)c2ccc(Br)cc2)n[nH]1	none
CCC(CO)Nc1nc2ccc(Cl)cc2c2ccccc12 (centres undefined)	IL1B secr inh -78.6, ATXN2 expr inh inconclusive
COc1ccccc1NS(=O)(=O)c1cccc(C(=O)N/N=C/c2ccc([N+](=O)[O-])o2)c1	IL1B secr inh -92, ATXN2 expr inh inconclusive, ATXN viability inconclusive
O=C(O)C1OC(Oc2cc3oc(-c4ccccc4)cc(=O)c3c(O)c2O)C(O)C(O)C1O (centres undefined)	DRD3 agonist 32.3
CN(Cc1ccccc1)C(=O)CN1CCN(C(c2ccccc2)c2ccccc2)CC1	IL1B secr inh -62.2, D3 antag inconclusive
CC(=O)N1CCN(c2ccc(NC(=O)c3ccc([N+](=O)[O-])o3)cc2Cl)CC1	IL1B secr inh -102, ATXN viability inconclusive
Cc1cc(S(=O)(=O)NCCCN2CCOCC2)ccc1F	none
Cc1ccccc1NS(=O)(=O)c1ccc(C(=O)NCC(c2ccco2)N(C)C)cc1 (centres undefined)	D3 antag -57
c1ccc(SSc2ccccc2)cc1	IL1B secr inh -100.8 (no result: Integrin act MD)
Cc1ccc(CN2C(=O)C(CC(C)C)Nc3ncnc(N4CCN(c5ccccn5)CC4)c32)cc1 (centres undefined)	IL1B secr inh -55.5, D3 antag -88.4
CC(=O)Nc1ccc(S(=O)(=O)N2CCN=C2C)cc1	none
O=C(/C=C/c1ccc(OCCCF)cc1)NCc1ccc(Cl)cc1	D3 antag -70.3
Cc1ccc(Nc2nc(-c3cccnc3)nc3ccccc23)cc1	IL1B secr inh -67.4, ATXN2 expr inh inconclusive, ATXN viability inconclusive
CCc1ccc(-n2c(CCC(=O)O)ccc2-c2cccs2)cc1	none (no result: IL1B secr inh, D3 antag, Integrin act MD)
N#Cc1c(-c2ccc(F)cc2)c(-c2ccc(F)cc2)nn(CCO)c1=O	none
COc1ccc(-c2nc3ccccn3c2NC2CCCCC2)cc1SC1CCCCC1	IL1B secr inh -74.6, ATXN2 expr inh inconclusive, ATXN viability inconclusive
CN(C/C=C/c1ccccc1[N+](=O)[O-])Cc1ccccc1	D3 antag -80 (no result: ATXN2 expr inh)
CCOc1ccc(/C=C/C(=O)c2c(O)cc(C)oc2=O)cc1	IL1B secr inh inconclusive
COc1ccccc1NS(=O)(=O)c1cc([N+](=O)[O-])ccc1N/N=C/c1sc(N2CCOCC2)nc1-c1ccccc1	D3 antag -84.1
COC(=O)c1cc2ccsc2n1CC(=O)Nc1cc(C)cc(C)c1	D3 antag -74
C[C@H](O)[C@@H]1CN2CCc3c([nH]c4ccc(-c5ccc6c(c5)OCO6)cc34)[C@@H]2C[C@@H]1N(C)C(=O)Nc1cc(Cl)cc(Cl)c1	ATXN2 expr inh 20µM, ATXN viability 16µM
CN=c1scc(-c2ccccc2F)n1/N=C/c1ccc(O)c(O)c1O	DRD3 agonist 107
O=C1c2ccccc2C(=O)N1Nc1ccc([N+](=O)[O-])cc1[N+](=O)[O-]	D3 antag -75
COC(=O)C1=C(O)CSC1=Nc1ccc(C)cc1	none

Screens from PubChem.
